Compound activity as filed in PubChem BioAssay.
The entries come from a sample that favours hits as a whole.
MITF inh: inhibitors of MITF, primary screen, MITF inhibitor project, cell-based, luminescence. TRPM1 promoter luciferase, 24 h. inhibition, % (test concentration not listed). 37,000 tested, 0.28% active. AID 2240, 2010; in the data active means inhibition above about 85%;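 further: human melanocyte line stably carrying TRPM1 promoter luciferase reporter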
YB-1 expr inh: inhibitors of YB-1 gene expression, primary screen, cell-based, fluorescence; delta delta Cp (YB-1 minus CDIP) (concentration not given with the values); U2OS, qRT-PCR YB-1 vs CDIP delta delta Cp, 16 h; hits give high values; zero = DMSO, each unit about twofold; 30,000 tested, 0.37% active;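 active means delta delta Cp rounded down to an integer at or above 3, about 3 SD of DMSO wells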;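 further: higher means less YB-1 transcript or more CDIP transcript relative to DMSO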
NOMO-1 viab: NOMO-1 AML cell viability reduction, primary screen, STK33 inhibitor project, CellTiter-Glo luminescence; NOMO-1 AML viability, 72 h; inhibition, % (test concentration not listed); 37,000 tested, 7.5% active; AID 2330, 2010; in the data active means inhibition above about 80%
PD-1 reverse act: activators reversing PD-1 mediated T-cell inhibition, primary screen, luminescence, primary human CD4 T cells, PD-L1 beads; CellTiter-Glo 96 h; activation, % (concentration not given with the values); 29,000 tested, under 10 active; AID 2316, 2010; call rule not given here;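 further: 0% = median vehicle wells and 100% = positive control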
ROS inducer: ROS inducers in U2OS cancer cells, primary screen, cell-based, H2DCF-DA fluorescence. 46,000 tested, 2% active. ROS induction (% of piperlongumine), % at 10 µM. U2OS ROS induction. AID 624156, 2012; in the data active means ROS induction above about 79%, passing the limit was not always enough;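 further: 0% = DMSO vehicle median and 100% = reference compound median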
Active calls of the source: *.

For C[C@H](CO)N1C[C@H](C)[C@H](CN(C)Cc2ccc3c(c2)OCO3)Oc2c(NC(=O)Nc3ccc(C(F)(F)F)cc3)cccc2C1=O the results were MITF inh 27, YB-1 expr inh -0.099, NOMO-1 viab 104*, PD-1 reverse act -5 and ROS inducer 31.
CC(C)=CCc1c(O)c(CC=C(C)C)c2c(c1O)C(=O)CC(c1ccc(O)cc1O)O2 (configuration not stated) was read as MITF inh 16, YB-1 expr inh -0.54, NOMO-1 viab 116*, PD-1 reverse act -2 and ROS inducer 38.
Screening CNC(=O)CN(c1cc(C)ccc1OC)S(C)(=O)=O returned MITF inh -4, NOMO-1 viab 6, PD-1 reverse act 1 and ROS inducer 3.
Screening C=CCSc1c2c(c(C#N)c3nc4ccccc4n13)CCC2 returned MITF inh 62, YB-1 expr inh 0.2, NOMO-1 viab 59, PD-1 reverse act -8 and ROS inducer 103*.
Screening C[C@H](CO)N1C[C@H](C)[C@H](CN(C)Cc2ccc(C(F)(F)F)cc2)Oc2ccc(NS(=O)(=O)c3ccc(F)cc3)cc2CC1=O returned MITF inh 7, YB-1 expr inh -0.19, NOMO-1 viab 103* and ROS inducer 1.
For C[C@H](CO)N1C[C@H](C)[C@H](CN(C)C(=O)Nc2ccc(C(F)(F)F)cc2)Oc2c(NC(=O)c3nc4ccccc4s3)cccc2C1=O the results were MITF inh -6, YB-1 expr inh -0.18, NOMO-1 viab 104*, PD-1 reverse act -8 and ROS inducer 11.
For CCn1c(=O)c(C(=O)NCC2CCCO2)c(O)c2ccccc21 (configuration not stated) the results were MITF inh -44 and NOMO-1 viab 24.
For COc1ccc([N+](=O)[O-])cc1CSc1nnc(-c2ccccc2)n1-c1ccccc1 the results were MITF inh 8, NOMO-1 viab 26, PD-1 reverse act 1 and ROS inducer 9.
Screening Cc1cccc(NC(=O)CSc2nc3c(cc2C#N)C(=O)CC(C)(C)C3)c1 returned ROS inducer 13.
Screening COC(=O)c1c(N)oc2c(-c3cccc(C(F)(F)F)c3)c3c(C(=O)OC)c(N)oc3cc12 returned ROS inducer -7.
`C[C@@H]1CN([C@@H](C)CO)C(=O)c2cc(NS(=O)(=O)c3ccccc3)ccc2O[C@H]1CN(C)Cc1ccc(-c2ccccc2)cc1` gave MITF inh 23, YB-1 expr inh -0.18, NOMO-1 viab 49, PD-1 reverse act 0 and ROS inducer 56.
C[C@H]1CN([C@@H](C)CO)C(=O)Cc2cc(NS(=O)(=O)c3cn(C)cn3)ccc2O[C@H]1CN(C)Cc1ccc(Oc2ccccc2)cc1 was read as MITF inh -3, YB-1 expr inh 0.069, NOMO-1 viab 39, PD-1 reverse act 3 and ROS inducer 89*.
C[C@H](CO)N1C[C@H](C)[C@H](CN(C)CC2CC2)Oc2c(NC(=O)CCCCCC(=O)Nc3ccccc3N)cccc2C1=O was read as MITF inh 0, YB-1 expr inh 0.0028, NOMO-1 viab 22, PD-1 reverse act 0 and ROS inducer -7.
For Cc1ccc(-c2nc3ccccc3s2)cc1NC(=O)COc1cccc(C)c1C the results were MITF inh -55, NOMO-1 viab 89*, PD-1 reverse act 2 and ROS inducer 4.
`C[C@H]1CN([C@@H](C)CO)C(=O)Cc2cc(NC(=O)Nc3ccc4c(c3)OCO4)ccc2O[C@H]1CN(C)S(=O)(=O)c1ccccc1` gave MITF inh 29, YB-1 expr inh 0.063, NOMO-1 viab 128* and ROS inducer 27.
For Cc1ccc(S(=O)(=O)N(C)C[C@H]2Oc3ccc(NC(=O)NC4CCCCC4)cc3CC(=O)N([C@H](C)CO)C[C@H]2C)cc1 the results were MITF inh 7, YB-1 expr inh -0.023, NOMO-1 viab 22 and ROS inducer -6.
